Assay outcomes as filed in PubChem.
RN4220 kill: growth inhibition of S. aureus RN4220, primary screen, OD600; AID 1259311, 2017; 16 h; inhibition, % (test concentration not listed); 0.33% of 330,000 active; in the data active = inhibition above about 85%;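 also: plate controls were untreated cells for no effect and reference antibiotic for full effect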
ugtP null kill: growth inhibition of ugtP-null S. aureus, primary screen, RN4220 ugtP deletion, OD600. 0.54% of 330,000 active. 16 h. AID 1259309, 2017. growth inhibition, % (test concentration not listed); in the data active = growth inhibition above about 68%;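 also: plate controls were untreated wells for no effect and antibiotic for full effect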
Mtb hypoxia rep: PubChem AID 1159583. fluorescence inhibition, % (concentration not given with the values). 0.1% of 300,000 active. M. tuberculosis hypoxia-regulated fluorescent reporter, fluorescence; in the data active = fluorescence inhibition mostly above about 23%, no sharp cut-off; inactive = mostly below about 17%
PriA SSB inh: inhibitors of Klebsiella pneumoniae PriA binding to SSB C-terminal tail, primary screen, biochemical, AlphaScreen | AlphaScreen SSBct-PriA binding, biotinylated peptide | inhibition, % at 33 µM | 0.6% of 430,000 active; in the data active = inhibition mostly above about 37%, no sharp cut-off; inactive = mostly below about 20%;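 also: plate controls were negative control peptide for no effect and reference peptide for full effect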
* hit, by the source's call. An excerpt weighted towards active compounds, which were near 1.1% of everything screened.

How did CC(C)Oc1cc(-n2c(=S)[nH]c3ccccc3c2=O)c(Cl)cc1Cl do in these assays?
RN4220 kill: 99.9*; ugtP null kill: 101.1*; PriA SSB inh: -0.3

How did Cc1ccc(Cc2cnc(N3C(=N)SC(C)C3=O)s2)cc1 (configuration not stated) do in these assays?
RN4220 kill: 58.3; ugtP null kill: 51.0; Mtb hypoxia rep: -3.5; PriA SSB inh: -13.0

Results for O=C(Nc1ccc2c(c1)CN(C(=O)C1CC1)CC2)c1c(F)cccc1F ?
PriA SSB inh: -12.0

Results for CCCCCCCCCCCCCCCC[N+](C)(C)CCl ?
PriA SSB inh: -20.1

Results for COc1ccc2sc(Nc3nc4ccc5nc(C)sc5c4s3)nc2c1 ?
PriA SSB inh: -5.0

How did COC(=O)c1ccc(S(=O)(=O)NCCn2ccn3nccc23)cc1 do in these assays?
PriA SSB inh: -10.0

How did O=C(CCS(=O)(=O)c1ccc(F)cc1)Nc1nc2c(s1)CN(Cc1ccccc1)CC2 do in these assays?
PriA SSB inh: -4.0

What do the screens show for `O=C(c1ccc(CS(=O)Cc2cccc(Cl)c2)o1)N1CCN(C2CCCCC2)CC1` (configuration not stated)?
RN4220 kill: -3.1; ugtP null kill: 94.9*; Mtb hypoxia rep: 4.2; PriA SSB inh: -4.2

What do the screens show for `CSc1ccccc1C(=O)Nc1cc(C)nn1-c1nc2c(cnn2-c2ccc(F)cc2)c(=O)[nH]1`?
PriA SSB inh: 41.0*

What do the screens show for `CN(C)CCCOc1ccc(Cl)cc1Br`?
RN4220 kill: 0.0; ugtP null kill: -7.6; Mtb hypoxia rep: 6.2; PriA SSB inh: 50.6*

How did Cc1cccc(Oc2cc(N3CCC(C(=O)NCc4cccc(Br)c4)CC3)ncn2)c1C do in these assays?
PriA SSB inh: -13.0

Results for Cc1ccc(Cl)cc1NC(=O)C1CCCN1S(=O)(=O)c1ccc(-c2ccc(=O)[nH]n2)s1 (configuration not stated) ?
RN4220 kill: 96.5*; ugtP null kill: 96.6*; Mtb hypoxia rep: -9.4; PriA SSB inh: 9.2

How did O=C(CSc1nc2ccccc2s1)N1c2ccccc2Sc2ccc(Cl)cc21 do in these assays?
RN4220 kill: -3.2; ugtP null kill: 15.0; Mtb hypoxia rep: 8.9; PriA SSB inh: 2.5

How did CN(C)CCn1nnnc1SCC1=C(C(=O)O)N2C(=O)[C@@H](NC(=O)Cc3csc(N)n3)[C@H]2SC1 do in these assays?
PriA SSB inh: -9.6

How did CCC(Sc1ccc(C)cc1)C(=O)Nc1nnc(C(C)C)s1 (configuration not stated) do in these assays?
PriA SSB inh: -7.0

What do the screens show for `O=S(=O)(NCCOc1ccccc1)c1ccccc1Cl`?
PriA SSB inh: -9.0

How did COc1ccc(C=NNC(=O)c2cc(O)c(O)c(O)c2)cc1COc1ccc(C(=O)OCC(C)C)cc1 do in these assays?
RN4220 kill: 26.5; ugtP null kill: 98.7*; Mtb hypoxia rep: 5.2; PriA SSB inh: -5.8

Results for CCOC(=O)CC(C)=NNc1ccc([N+](=O)[O-])cc1[N+](=O)[O-] ?
RN4220 kill: 18.7; ugtP null kill: 4.1; Mtb hypoxia rep: 10.9; PriA SSB inh: 47.4*

How did COc1cc(CNCCc2c[nH]c3ccccc23)ccc1OCc1ccccc1F do in these assays?
RN4220 kill: -6.8; ugtP null kill: -43.8; Mtb hypoxia rep: 3.8; PriA SSB inh: 38.5*

How did Cc1cc(=O)[nH]c(-n2nc(C(C)(C)C)cc2N)n1 do in these assays?
PriA SSB inh: -15.0

What do the screens show for `C=CCN1C(=O)/C(=C/c2ccc(OC(C)=O)c(OCC)c2[N+](=O)[O-])SC1=S`?
RN4220 kill: 99.0*; ugtP null kill: 100.0*; Mtb hypoxia rep: -6.7; PriA SSB inh: 47.3

Results for C#CC[N+](C)(C)CCCCCCCCCC ?
RN4220 kill: 1.4; ugtP null kill: 92.7*; Mtb hypoxia rep: 2.4; PriA SSB inh: -26.7

How did COC(=O)c1cccc2nc3c(C(C)O)cccc3nc12 (configuration not stated) do in these assays?
RN4220 kill: 0.7; ugtP null kill: 3.9; PriA SSB inh: 41.5*

Results for CCN(CC)c1ccc(/C=C/c2ccc3ccc(OC)cc3[n+]2CC)cc1 ?
RN4220 kill: 99.9*; ugtP null kill: 98.7*; PriA SSB inh: -1.1

Results for O=C(CSc1n[nH]c(-c2ccccn2)n1)Nc1cccc(Cl)c1 ?
RN4220 kill: 8.8; ugtP null kill: 3.8; Mtb hypoxia rep: -7.3; PriA SSB inh: 87.9*

How did COc1ccc(C(=O)N2CCN=C2c2ccccc2)cc1OC do in these assays?
RN4220 kill: -2.0; ugtP null kill: 1.0; PriA SSB inh: -15.1

Results for CN1CCN(c2ccc([N+](=O)[O-])c(N3CCCC3)c2)CC1 ?
PriA SSB inh: 57.9*

Results for O=C(CSc1nnc(-c2ccccn2)n1Cc1ccco1)c1ccc(-c2ccccc2)cc1 ?
RN4220 kill: 10.0; ugtP null kill: -16.7; Mtb hypoxia rep: -13.7; PriA SSB inh: 49.1*

How did CCC(CO)Nc1ncnc2c1cnn2-c1ccc(OC)cc1 (configuration not stated) do in these assays?
RN4220 kill: -0.2; ugtP null kill: 8.0; Mtb hypoxia rep: 10.1; PriA SSB inh: 115.4*

What do the screens show for `Cc1ccc(O)c(C(=O)CC(=O)c2ccccc2Cl)c1`?
RN4220 kill: 100.0*; ugtP null kill: 99.5*; Mtb hypoxia rep: -10.9; PriA SSB inh: -6.7

How did CC(=O)c1nn(-c2ccc(Cl)cc2)cc1C(=O)c1ccc(C)cc1 do in these assays?
RN4220 kill: -5.8; ugtP null kill: -1.8; Mtb hypoxia rep: 46.6*; PriA SSB inh: -8.2

How did O=C(CSc1ccc(-c2ccccn2)nn1)NCCc1ccccc1 do in these assays?
PriA SSB inh: 81.3*

How did O=C1NC(=O)/C(=C/c2ccccc2OCc2ccccc2)S1 do in these assays?
RN4220 kill: 63.2; ugtP null kill: 61.5; Mtb hypoxia rep: 11.4; PriA SSB inh: -5.7

How did Clc1ccc2nc(CN3CCCc4ccccc43)cn2c1 do in these assays?
RN4220 kill: 1.8; ugtP null kill: -5.3; Mtb hypoxia rep: 12.0; PriA SSB inh: 42.6*

What do the screens show for `COCC(=O)Nc1cc(C)nn1-c1nc2c(cnn2-c2ccc(F)cc2)c(=O)[nH]1`?
PriA SSB inh: 8.0

What do the screens show for `O=C(CSc1ccc(F)cc1)N1CCC(CSc2ccccn2)CC1`?
PriA SSB inh: -3.0

Results for COC(=O)N1CCc2ccc(NS(=O)(=O)Cc3ccccc3Cl)cc2C1 ?
PriA SSB inh: -8.0

Results for Clc1ccc2nc(CN3CCCCC3)cn2c1 ?
RN4220 kill: 4.1; ugtP null kill: 4.3; Mtb hypoxia rep: 16.1; PriA SSB inh: 2.0

Results for COc1ccc(Cl)cc1C(=O)NC1CCN(c2nccs2)CC1 ?
PriA SSB inh: -10.0

What do the screens show for `Cc1ccc(NC(=O)Cn2c(C)nc3c(sc4cccc(F)c43)c2=O)cc1Cl`?
PriA SSB inh: -13.0

What do the screens show for `Cc1cccc(Cc2cnc(N3C(=N)SC(C)C3=O)s2)c1` (configuration not stated)?
RN4220 kill: 89.9*; ugtP null kill: 38.4; Mtb hypoxia rep: 8.0; PriA SSB inh: -10.2

Results for O=C(Nc1cccs1)N(Cc1cccs1)C1CCOCC1 ?
PriA SSB inh: 0.0

Results for COc1cc(Cl)c(C)cc1NC(=O)CSc1cc(Cl)ccc1Cl ?
RN4220 kill: 1.2; ugtP null kill: 95.2*; Mtb hypoxia rep: 2.1; PriA SSB inh: -7.8

How did CC#CC[N+](C)(C)CCCCCCCCCCCC do in these assays?
RN4220 kill: 99.9*; ugtP null kill: 99.8*; Mtb hypoxia rep: 23.1; PriA SSB inh: -17.1

What do the screens show for `CCc1ccccc1NC(=O)CSc1ncnc2nc(-c3ccc(C)cc3)ncc12`?
PriA SSB inh: -18.0

How did CCCCN=C[C@]12CCC(O)CC1(O)CCC1[C@@H]2CC[C@]2(C)[C@H](C3C=CC(=O)O3)CCC12O (some centres not stated) do in these assays?
RN4220 kill: 4.9; ugtP null kill: 2.8; Mtb hypoxia rep: -0.5; PriA SSB inh: 65.8*

How did Clc1ccc2c(c1)c1cc(Cl)ccc1n2CN1CCOCC1 do in these assays?
RN4220 kill: 62.1; ugtP null kill: 84.0*; Mtb hypoxia rep: 1.2; PriA SSB inh: -34.0
